Measurements as given in PubChem BioAssay (NCATS).
“And” between values parts separate entries of the source, which are not always exact repeats. Equal values may be shown once. Inconclusive results are not listed. Where a call stands in place of a potency, no number is given. The source made the active and inactive calls. Unless noted, the call rests on the fitted dose curve; in most records, active means well fitted curve in the direction sought with a large enough effect; inconclusive means small, poorly fitted or top-dose-only effect, or another doubt; inactive means no such curve, though single readings can be large; an effect the other way counts as inactive or inconclusive.

Experiments:
[1] = Validation of Assay for Modulators of Lamin A Splicing (AID 1459; active means well fitted curve in the direction sought with a large enough effect in the signal ratio; the % refers to the signal ratio;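 further: cells exposed to compound for two days before reading; ratio rise marks activators and ratio drop marks inhibitors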); conditions: Lamin A splicing dual RFP/GFP fluorescence reporter; series mostly up to 9.22 µM
Summary of the method: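 Splicing correction read as GFP (500-530 nm) over DsRed2 (575-640 nm) object intensity after 48 h compound exposure of reporter HeLa S3 clones (600 cells/well, 2% FBS medium); ancitabine and cycloheximide titrations, 0.5% DMSO as vehicle.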

[2] = Counterscreen for APE1 Inhibitors: Fluorescent Dye Displacement Validation Assay (AID 1707); conditions: fluorescent dye displacement from DNA; series mostly up to 57.1 µM
Summary of the method: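 Counterscreen flags promiscuous DNA binders: compounds displacing ThO from duplex DNA (abasic THF site, 50 nM) reduce 540 nm emission (480 nm excitation). ThO 250 nM final; Tris-HCl pH 7.5 with NaCl, MgCl2 and Tween-20.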

[3] = molecular target: Endonuclease 4 (Escherichia coli (strain K12)) (UniProt P0A6C1); assay: Counterscreen for APE1 Inhibitors: qHTS Validation Assay for Inhibitors of Endonuclease IV (AID 1708); conditions: E. coli endonuclease IV, DNA cleavage fluorescence; series mostly up to 57.1 µM
Summary of the method: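 Enzyme (2 nM) + compound, 15 min RT; add 50 nM TAMRA/BHQ-2 THF-site dsDNA; kinetic read ex525/em598, 3 reads/60 s; activity = read 3 − read 1. Buffer Tris pH 7.5, 50 mM NaCl, 2 mM MgCl2, DTT, Tween-20.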

[4] = qHTS for differential inhibitors of proliferation of Plasmodium falciparum line 7G8 (AID 1815); conditions: Plasmodium falciparum 7G8 proliferation inhibition; series mostly up to 28.7 µM;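 further: parasite growth measured after three days of incubation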; further: potency means the concentration at half of the fitted maximal effect
[5] = qHTS for differential inhibitors of proliferation of Plasmodium falciparum line GB4 (AID 1816); conditions: Potency: Plasmodium falciparum GB4 proliferation inhibition; series mostly up to 28.7 µM;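 further: parasite growth measured after 72 h incubation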; further: potency means the concentration at half of the fitted maximal effect
[6] = qHTS for differential inhibitors of proliferation of Plasmodium falciparum line 3D7 (AID 1876); further: potency means the concentration at half of the fitted maximal effect; conditions: P. falciparum 3D7 proliferation inhibition; series mostly up to 28.7 µM
[7] = molecular target: DNA repair nuclease/redox regulator APEX1 (Homo sapiens) (UniProt P27695); assay: qHTS Validation Assay for Inhibitors of the Human Apurinic/apyrimidinic Endonuclease 1 (APE1) (AID 1705;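 further: TAMRA fluorescence gain over two minutes as APE1 cuts a quenched THF abasic duplex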); conditions: purified APE1 endonuclease activity, fluorescence, titration; series mostly up to 57.1 µM
Summary of the method: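 Activity read as rising fluorescence (598 nm emission, 525 nm excitation) from incision of a TAMRA/BHQ-2 duplex carrying a THF abasic site (50 nM). Compound and enzyme sat 15 min at RT before substrate start; signal change between first and third 60-s reads.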

[8] = Cell Viability - LYMP1-002 - Assay at 40 hr (AID 994); conditions: LYMP1-002 lymphoblastoid cell viability; series mostly up to 92.2 µM; further: nearly all actives have a fitted effect of over 60% in size
Summary of the method: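 Cells are plated at 2500 per well and rested 5 hr at 37 C. Compounds are added and incubated 40 hr at 37 C. CellTiter-Glo reagent is added for 30 min at room temperature before luminescence is read.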

[9] = molecular target: alpha-glucosidase (Oryza sativa, rice) (UniProt Q653V4); assay: Counterscreen for Glucocerebrosidase Inhibitors: qHTS Assay for Rice alpha-Glucosidase at pH 5.0 (AID 997); conditions: rice alpha-glucosidase enzyme activity; series mostly up to 76.9 µM
Summary of the method: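 Endpoint fluorogenic assay at pH 5.0: compounds (0.7 nM to 77 uM) titrated against 4 nM rice enzyme and 400 uM 4-MU-alpha-glucoside for 20 min at room temperature; NaOH/glycine stop, read ex 365/em 440 nm, Hill-fitted AC50.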

[10] = qHTS Assay for Lipid Storage Modulators (AID 1519; calls by dose curve); conditions: Drosophila S3 cells, BODIPY lipid droplet/cell ratio, laser cytometry, cells loaded with oleic acid; for activity change, negative = inhibition: at 57.5 µM (top of the series)
Summary of the method: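 Cells seeded at 5,000 per well were treated with compounds over a concentration series and loaded with oleic acid (400 uM, as added). Lipid droplet fluorescence (488 nm excitation, 500-530 nm channel) was read by laser-scanning cytometry and normalized to 20 uM Triacsin C.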

[11] = measured here: cell count channel max response
[12] = measured here: lipid channel max response

Chain of DNA repair nuclease/redox regulator APEX1 (Homo sapiens) (P27695 whole entry, looked up): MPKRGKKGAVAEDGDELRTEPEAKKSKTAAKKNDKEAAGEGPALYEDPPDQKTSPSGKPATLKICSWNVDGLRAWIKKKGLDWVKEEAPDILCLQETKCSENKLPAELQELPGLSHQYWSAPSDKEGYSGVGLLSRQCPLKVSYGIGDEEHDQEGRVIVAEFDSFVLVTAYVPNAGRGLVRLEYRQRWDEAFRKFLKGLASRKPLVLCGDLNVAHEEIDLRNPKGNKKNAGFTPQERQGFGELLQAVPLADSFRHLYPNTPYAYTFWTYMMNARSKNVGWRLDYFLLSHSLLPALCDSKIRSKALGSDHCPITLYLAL

Compound: CCOC(=O)C12CC1/C(=N/O)c1ccccc1O2 (stereo unspecified)
- outcome [1]: inactive
- Potency [2]: inactive
- Potency [3]: inactive
- Potency [4]: inactive
- Potency [5]: inactive
- Potency [6]: inactive

Compound: CCCn1c(=O)c2[nH]c(-c3ccc(S(=O)(=O)O)cc3)nc2n(CCC)c1=O
- outcome [1]: inactive
- Potency [7]: inactive
- Potency [3]: inactive
- Potency [4]: inactive
- Potency [6]: inactive

Compound: CC(=O)C(C)=O
- outcome [8]: inactive
- outcome [1]: inactive
- Potency [7]: inactive
- Potency [2]: inactive
- Potency [4]: inactive
- Potency [5]: inactive
- Potency [6]: inactive

Compound: Cn1ccnc1
- outcome [1]: inactive
- Potency [7]: inactive
- Potency [2]: inactive
- Potency [4]: inactive
- Potency [5]: inactive
- Potency [6]: inactive

Compound: CCCCCCN(CCCCCC)C(=O)Cc1c(-c2ccc(F)cc2)[nH]c2ccccc12
- outcome [1]: inactive
- Potency [7]: inactive
- Potency [2]: inactive
- Potency [4]: 5.01 µM (active)
- Potency [5]: 3.98 µM (active)
- Potency [6]: 5.01 µM (active)

Compound: c1ccc2nc(C3=NCCN3)ccc2c1
- outcome [9]: inactive
- outcome [1]: inactive
- Potency [7]: inactive
- Potency [2]: inactive
- Potency [4]: inactive
- Potency [6]: inactive

Compound: C=CCN1CCc2c(cc(O)c(O)c2Br)[C@@H](c2ccccc2)C1
- outcome [1]: inactive
- Potency [2]: inactive
- Potency [3]: inactive
- Potency [4]: 5.01 µM (active)
- Potency [5]: 5.01 µM (active)
- Potency [6]: 7.08 µM (active)

Compound: Cn1c(=O)c2[nH]c(-c3ccc(S(=O)(=O)O)cc3)nc2n(C)c1=O
- outcome [9]: inactive
- outcome [1]: inactive
- Potency [7]: inactive
- Potency [3]: inactive

Compound: Cc1ccc2c(c1)C(N1CCN(C)CC1)=Nc1cccnc1N2
- outcome [9]: inactive
- outcome [1]: inactive
- Potency [2]: inactive

Compound: Nc1ccc2c3c(cccc13)C(=O)NC2=O
- activity change, negative = inhibition [10]: 0.251% (inactive)
- max response [10, 11]: -11.6%
- max response [10, 12]: -11.3%
- Potency [3]: inactive

Compound: C[N+](C)(C)CC=O
- outcome [9]: inactive
- activity change, negative = inhibition [10]: -0.649% (inactive)
- max response [10, 11]: 50.2%
- max response [10, 12]: 40.1%
- Potency [7]: inactive
- Potency [2]: inactive
- Potency [3]: inactive
- Potency [4]: inactive
- Potency [5]: inactive
- Potency [6]: inactive

Compound: N=C(N)SCCc1cnc[nH]1
- outcome [9]: inactive
- activity change, negative = inhibition [10]: 2.03% (inactive)
- max response [10, 11]: 1.98%
- max response [10, 12]: 5.06%
- Potency [7]: inactive
- Potency [2]: inactive
- Potency [4]: inactive
- Potency [5]: inactive
- Potency [6]: inactive

Compound: CNCCNS(=O)(=O)c1cccc2cnccc12
- outcome [9]: inactive
- activity change, negative = inhibition [10]: 0.292% (inactive)
- max response [10, 11]: 5.66%
- max response [10, 12]: 5.52%
- Potency [7]: inactive
- Potency [2]: inactive
- Potency [3]: inactive
- Potency [4]: inactive
- Potency [5]: inactive
- Potency [6]: inactive

Compound: O=c1[nH]c2ccccc2c2ccccc12
- outcome [9]: inactive
- activity change, negative = inhibition [10]: 1.72% (inactive)
- max response [10, 11]: 17.8%
- max response [10, 12]: 20.4%
- Potency [7]: inactive
- Potency [2]: inactive
- Potency [3]: inactive
- Potency [5]: inactive
- Potency [6]: inactive

Compound: C/C(=C\c1ccc(C(=O)O)cc1)c1ccc2c(c1)C(C)(C)CCC2(C)C
- outcome [9]: inactive
- activity change, negative = inhibition [10]: -4.87% (inactive) and -0.58% (inactive)
- max response [10, 11]: -0.191% and 31.2%
- max response [10, 12]: -3.14% and 29.9%
- Potency [2]: inactive
- Potency [5]: inactive

Compound: OC[C@H]1O[C@@H](n2cnc3cncnc32)[C@H](O)[C@@H]1O
- activity change, negative = inhibition [10]: -4.73% (inactive)
- max response [10, 11]: 0.328%
- max response [10, 12]: -1.94%
- Potency [7]: inactive
- Potency [2]: inactive
- Potency [3]: inactive
- Potency [4]: inactive
- Potency [6]: 5.01 µM (active)

Compound: CC#CCOC(=O)c1c(C)nc2sc3c(c2c1N)CCC(O)C3 (stereo unspecified)
- activity change, negative = inhibition [10]: -1.83% (inactive)
- max response [10, 11]: 5.64%
- max response [10, 12]: 4.05%
- Potency [7]: inactive
- Potency [2]: inactive
- Potency [3]: inactive
- Potency [6]: 11.2 µM (active)

Compound: O=C(OCCN1CCOCC1)C1(c2ccccc2)CCCCC1
- outcome [9]: inactive
- outcome [1]: inactive
- Potency [2]: inactive
- Potency [5]: 10 µM (active)

Compound: Clc1nccc2c1ccc1ccccc12
- outcome [9]: inactive
- activity change, negative = inhibition [10]: -1.52% (inactive)
- max response [10, 11]: -15.2%
- max response [10, 12]: -17.8%
- Potency [2]: inactive
- Potency [4]: inactive
- Potency [5]: inactive
- Potency [6]: inactive

Compound: COc1ccc2c(c1)c(CC(=O)O)c(C)n2Cc1ccc(Cl)cc1
- activity change, negative = inhibition [10]: -1.87% (inactive)
- max response [10, 11]: -35.2%
- max response [10, 12]: -34.3%
- Potency [7]: inactive
- Potency [2]: inactive
- Potency [3]: inactive
- Potency [4]: 14.1 µM (active)
- Potency [5]: 10 µM (active)
- Potency [6]: 11.2 µM (active)

Compound: Nc1ccc(-c2ccc3ccccc3n2)cc1
- outcome [9]: inactive
- outcome [1]: inactive
- Potency [2]: inactive

Compound: Cc1cccc(C(=O)NCN2CCN(c3ccccc3C#N)CC2)c1
- outcome [9]: inactive
- activity change, negative = inhibition [10]: 0.112% (inactive)
- max response [10, 11]: -23.9%
- max response [10, 12]: -22.6%
- Potency [7]: inactive
- Potency [2]: inactive
- Potency [3]: inactive
- Potency [4]: inactive
- Potency [6]: inactive

Compound: N[C@@H](Cc1c[nH]c2ccccc12)C(=O)O
- outcome [9]: inactive
- activity change, negative = inhibition [10]: 1.05% (inactive)
- max response [10, 11]: 61.2%
- max response [10, 12]: 63.3%
- Potency [7]: inactive
- Potency [2]: inactive
- Potency [3]: inactive
- Potency [4]: 11.2 µM (active)

Compound: NC(=O)CNCCC(c1ccccc1)c1ccccc1
- outcome [9]: inactive
- activity change, negative = inhibition [10]: 0.71% (inactive)
- max response [10, 11]: -14.5%
- max response [10, 12]: -14.2%
- Potency [7]: inactive
- Potency [2]: inactive
- Potency [3]: inactive
- Potency [4]: 4.47 µM (active)

Compound: CC(C)(CO)Cc1cc(C(C)(C)C)c(O)c(C(C)(C)C)c1
- outcome [9]: inactive
- activity change, negative = inhibition [10]: -0.753% (inactive)
- max response [10, 11]: -30.7%
- max response [10, 12]: -34%
- Potency [7]: inactive
- Potency [2]: inactive
- Potency [6]: 3.98 µM (active)

Compound: CC1CNCCN1S(=O)(=O)c1cccc2cnccc12 (stereo unspecified)
- activity change, negative = inhibition [10]: -0.941% (inactive)
- max response [10, 11]: 3.07%
- max response [10, 12]: 3.63%
- Potency [7]: inactive
- Potency [2]: inactive
- Potency [3]: inactive
- Potency [5]: 12.6 µM (active)
- Potency [6]: inactive
